Experimental data reported in PubChem BioAssay (EPA / NIEHS).
“And” between values parts separate entries of the source, which are not always exact repeats. Identical values can stand only once. Results filed as inconclusive are left out. Some compounds were tested as several samples or in several runs, with calls that do not always agree. The source made the active and inactive calls. Rule for the calls: active = hit-call score of the fitted dose curve at least 0.9, where 1 is the maximum; inconclusive = response in the unintended direction; inactive = score below 0.9.

molecular target: Cellular tumor antigen p53 (Homo sapiens) (UniProt P04637); test: TOX21_p53_BLA_p2_ratio: Tox21 HCT-116 p53 Agonism Beta-lactamase Assay, Ratio, Phase 2 (AID 2283592)
Source text: TOX21_p53_BLA_p2 is a cell-based, single-readout assay that uses HCT116, a human intestinal cell line, […] in a 1536-well plate.TOX21_p53_BLA_p2_ratio is an assay readout measuring reporter gene via receptor activity and designed using inducible reporter (beta lactamase induction) detected with GAL4 b-lactamase reporter gene. The signal is derived from the ratio of cleaved (ch2) to uncleaved (ch1) reporter gene substrate used as the measure of target activity.Data from the assay component TOX21_p53_BLA_p2_ratio was analyzed into 1 assay endpoint. This assay endpoint, TOX21_p53_BLA_p2_ratio, was analyzed in the positive analysis fitting direction relative to DMSO as the negative control and baseline of activity. Using a type of inducible reporter, gain-of-signal activity can be used to understand changes in the reporter gene as they relate to the gene TP53. Furthermore, this assay endpoint can be referred to as a primary readout, because this assay has produced multiple assay endpoints and this ratio serves a reporter gene function to understand target activity. To generalize the intended target to other relatable targets, this assay endpoint is annotated to the DNA binding intended target family, where the subfamily is tumor suppressor.
Thawing Method: Place 14 mL of pre-warmed thaw medium into a 15 mL of conical tub. Remove the vial of cells to be thawed from liquid nitrogen and thaw rapidly by placing at 37C in a water bath with gentle agitation for 1-2 minutes. Decontaminate the vial by wiping with 70% ethanol before opening in a biological safety cabinet. Transfer the vial contents drop-wise into 14 mL of thaw medium in a sterile 15-mL conical tub. Centrifuge cells at 900 rpm for 4 minutes and resuspend in thaw medium. Transfer contents to the T75 tissue culture flask containing Thaw Medium and place flask in a humidified 37C/5% CO2 incubator. Switch to growth medium at first passage.Propagation Method: Aspirate medium, rinse once in DPBS, add 0.25% Trypsin/EDTA and swirl to coat the cell evenly. Add an equal volume of Growth Medium to inactivate Trypsin after 2-3 minutes incubation at 37C. Centrifuge cells at 900 rpm for 4 minutes and resuspend in growth medium. Cell should be passage or fed at least twice a week.Assay Protocol: Harvest cells from culture in growth medium and resuspend in assay medium. 2.2 Dispense 4000 cells/5 uL/well into 1536-well black/clear bottom plates using a Multidrop dispenser. After the cells were incubated at 37C for 5 hours, 23 nL of compounds dissolved in DMSO were transferred to the assay plate by a PinTool resulting in a 217-fold dilution. Incubate the plates for 16 hours at 37C, 5% CO2. Add 1 uL of 6X LiveBLAzer FRET B/G (CCF4-AM) Substrate Mixture to each well using a BioRAPTR dispenser and incubate the plates at room temperature for 2 hours. Measure fluorescence intensity at 460 and 530 nm emission and 405 nm excitation by an Envision detector. Data is expressed as the ratio of 460nm/530nm emissions. Add 4 uL of Cell-titer Glo to each well using BioRAPTR and incubate the plates at room temperature for 2 hours. Measure fluorescence intensity by a VewLux plate reader.

Sequence of Cellular tumor antigen p53 (Homo sapiens) (P04637 whole entry, looked up, the tested form may be a part): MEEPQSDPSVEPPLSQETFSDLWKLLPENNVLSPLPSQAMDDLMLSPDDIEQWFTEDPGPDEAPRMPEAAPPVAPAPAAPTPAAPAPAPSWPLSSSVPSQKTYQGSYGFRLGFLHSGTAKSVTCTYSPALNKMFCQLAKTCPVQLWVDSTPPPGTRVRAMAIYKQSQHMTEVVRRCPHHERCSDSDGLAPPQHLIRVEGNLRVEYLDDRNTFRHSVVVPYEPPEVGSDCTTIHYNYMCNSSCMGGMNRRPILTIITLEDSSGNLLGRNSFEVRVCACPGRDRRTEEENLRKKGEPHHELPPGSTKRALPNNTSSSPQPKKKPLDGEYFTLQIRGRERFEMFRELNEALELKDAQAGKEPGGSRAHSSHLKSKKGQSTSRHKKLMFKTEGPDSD

Row | SMILES | outcome | AC50
1 | C1N2CN3CN1CN(C2)C3 | inactive | –
2 | O=c1n(CC2CO2)c(=O)n(CC2CO2)c(=O)n1CC1CO1 (stereo not given) | – | 19.6 µM (active) and 9.81 µM (active) and 20.5 µM (active)
3 | CC(=O)OC[C@H]1O[C@@](COC(C)=O)(O[C@H]2O[C@H](COC(C)=O)[C@@H](OC(C)=O)[C@H](OC(C)=O)[C@H]2OC(C)=O)[C@@H](OC(C)=O)[C@@H]1OC(C)=O | inactive | –
4 | COC(=O)c1c(Cl)c(Cl)c(C(=O)OC)c(Cl)c1Cl | inactive | –
5 | C=CCCCCCCCCC(=O)O | inactive | –
6 | Nc1ccc(Nc2ccccc2)cc1 | inactive | 86 µM (active)
7 | CC(C)=CCCC(C)=CC=O | inactive | –
8 | CNS(=O)(=O)c1cc(C(=O)N2CCC(CCN3C4CCC3CC(n3c(C)nc5ccccc53)C4)(c3cccc(F)c3)CC2)c(Cl)cc1F (stereo not given) | inactive | –
9 | CCCCC(CC)COC(=O)CCCCCCCCC(=O)OCC(CC)CCCC (stereo not given) | inactive | –
10 | Cc1ccc(O)cc1 | inactive | –
11 | C[C@](N)(Cc1ccc(O)c(O)c1)C(=O)O | inactive | –
12 | CCCCCCc1ccc(O)cc1O | inactive | 53.5 µM (active) and 42.9 µM (active)
13 | Nc1cccc(N)c1 | inactive | –
14 | COC(=O)c1ccccc1O | inactive | –
15 | COc1ccc2sc(C(=O)Nc3nnn[nH]3)c(OC(C)C)c2c1 | inactive | –
16 | Cc1c(-c2cccnc2)c2ccccc2n1CCCCC(=O)O | inactive | –
17 | CCOCCO | inactive | –
18 | Cn1c(=O)c2c(ncn2C)n(C)c1=O | inactive | –
19 | CC(C)c1cccc(C(C)C)c1N1C(=O)c2ccc(O)cc2C1=O | – | 1.77 µM (active)

Row | SMILES | outcome | AC50
20 | O=C(O)c1cccc(Oc2ccccc2)c1 | inactive | –
21 | C=CC(=C)CCC=C(C)C | inactive | –
22 | O=c1[nH]c2ccc(S(=O)CCN3CCC(Cc4ccc(F)cc4)CC3)cc2o1 (stereo not given) | inactive | –
23 | O=C(O)CC(O)C(=O)O (stereo not given) | inactive | –
24 | CN(C)c1ccc(Cc2ccc(N(C)C)cc2)cc1 | inactive | –
25 | COc1ccc(/C=C/S(=O)(=O)NC(=O)c2ccc(C)cc2Cl)cc1 | – | 28 µM (active)
26 | CCc1cc(SCc2sc(-c3ccc(C(F)(F)F)cc3)nc2CN2CCN(c3ccc(OC)cc3)CC2)ccc1OCC(=O)O | – | 46.1 µM (active)
27 | Cc1ccc(N)cc1O | inactive | –
28 | O=C1CCCCCN1 | inactive | –
29 | CCOCCOCCOCCO | inactive | –
30 | Cc1[nH]cnc1C[C@H]1CCc2c(C)c3ccccc3n2C1=O | inactive | –
31 | CC1=CC(=O)CC(C)(C)C1 | inactive | –
32 | O=P(OC(CCl)CCl)(OC(CCl)CCl)OC(CCl)CCl | inactive | –
33 | O=C(O)c1cc(N=Nc2ccc(S(=O)(=O)Nc3ccccn3)cc2)ccc1O | inactive | –
34 | O=C1OC(=O)C2C3C=CC(C3)C12 (stereo not given) | inactive | –
35 | Fc1ccccc1[C@@H](F)COC1CCC(Nc2ncnc3[nH]ncc23)CC1 (stereo not given in full) | inactive | –
36 | O=C(NS(=O)(=O)/C=C/c1ccccc1)c1ccc(F)cc1Cl | – | 13 µM (active)
37 | CC[C@H]1OC(=O)[C@H](C)[C@@H](O[C@H]2C[C@@](C)(OC)[C@@H](O)[C@H](C)O2)[C@H](C)[C@@H](O[C@@H]2O[C@H](C)C[C@H](N(C)C)[C@H]2O)[C@](C)(O)C[C@@H](C)C(=O)[C@H](C)[C@@H](O)[C@]1(C)O | inactive | –
38 | CCCCCCCCCCCCCCCO | inactive | –
